# In all, about 360,000 compounds went through this assay and about 9,100 (2.5%) were called active. Inconclusive results (about 4%) are left out. Many of the other results were omitted from the sample, so actives are more common in it than they were. Unmarked numbers belong to inactive results. No stated cut-off is given here; in the data, active means max response below about -50%; inconclusive means no clear call, values can overlap the other calls; inactive means above that.
# Biological target: D(3) dopamine receptor (Homo sapiens) (UniProt P35462)
# Sequence (P35462 whole entry, looked up): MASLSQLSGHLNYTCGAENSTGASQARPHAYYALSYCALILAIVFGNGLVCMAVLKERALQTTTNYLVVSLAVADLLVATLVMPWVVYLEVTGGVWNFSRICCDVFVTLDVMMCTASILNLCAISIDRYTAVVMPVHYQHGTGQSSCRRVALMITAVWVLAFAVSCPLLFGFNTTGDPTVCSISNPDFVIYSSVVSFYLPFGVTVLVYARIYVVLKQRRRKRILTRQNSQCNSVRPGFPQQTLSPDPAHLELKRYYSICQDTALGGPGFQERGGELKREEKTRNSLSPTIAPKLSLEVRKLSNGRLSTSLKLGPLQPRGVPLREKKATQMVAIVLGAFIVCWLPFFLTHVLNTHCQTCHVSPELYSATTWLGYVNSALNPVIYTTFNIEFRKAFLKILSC
# Assay: qHTS of D3 Dopamine Receptor Antagonist: qHTS
# Conditions: D3R cells, DiscoveRx beta-arrestin luminescence, antagonist mode; hits give low values
# Method in brief: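 Cells plated overnight at 1500 cells/well, then exposed to library compounds with dopamine controls for 90 minutes at 37 degrees C. DiscoveRx reagent added for 30–60 minutes at room temperature; luminescence read, quantitative HTS format.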
# On the % scale 0 is the no-effect control and ±100 the full control effect.
row,Compound,"max response, negative = inhibition"
1,CC(=NNC(N)=O)C1CC2CCC1CC2 (centres undefined),16.7%
2,COc1ccc(/C(N)=N/OC(=O)Cc2ccccc2)cc1,-0.193%
3,Cc1ccc(C(C)(C)C)c(OCCCCN2CCCC2)c1,-80.6% (active)
4,Cc1cc(OCC(=O)Nc2nccs2)c2c(C)c(C)c(=O)oc2c1,52.2%
5,O=C(NCCN1CCOCC1)c1ccc2c(c1)N(Cc1cccc(Cl)c1)C(=O)c1ccccc1S2(=O)=O,-29.4%
6,O=[N+]([O-])c1ccc(C(S(=O)(=O)Cc2ccccc2)S(=O)(=O)Cc2ccccc2)cc1,-9.27%
7,O=C1C(Sc2cccc(F)c2)=C[C@@]2(O)CC[C@@H](O)[C@]1(Sc1cccc(F)c1)[C@H]2O,4.49%
8,O=C(NCCNc1ccc([N+](=O)[O-])cc1)c1cccc2c(Br)cccc12,-58.2% (active)
9,COc1ccc([C@H]2CC(=O)C=C(/C=C/c3ccc(Cl)cc3)C2)cc1,-56.6% (active)
10,COc1ncnc2c1ncn2CCCNCCN1CCOCC1,20.7%
11,O=C(Nc1nccs1)C1CCCN1S(=O)(=O)c1cccc2cccnc12 (centres undefined),-56.6% (active)
12,Cc1cc(C)cc(C(=O)NC(=S)Nc2ccc3[nH]c(=O)[nH]c3c2)c1,-10.1%
13,OC[C@@H]1CN(Cc2ccc(-c3ccccc3)cc2)C[C@H](n2cnc3c(NC4CCCC4)ncnc32)O1,36%
14,CN1CCn2cnc(C(=O)NCC(=O)OC(C)(C)C)c2C1=O,-5.8%
15,COc1ccc(C(=O)NC2=NCCS2)c(OC)c1,5.28%
16,CC(=O)c1cccc(-c2cnc3c(NC=O)cc(-c4ccccc4Oc4ccccc4)cn23)c1,31%
17,CCOc1ccc(CNC(=O)CCC(=O)N2CCSc3ccccc32)cc1,10.8%
18,COC(=O)C1(C(=O)OC)C[C@H](c2ccccc2)N(Cc2ccccc2OC)[C@@H]1c1ccccc1,-25.4%
19,CN1CCN(c2ccc3c(c2)OC[C@H](Cc2ccccc2)NS3(=O)=O)CC1,-23%
20,CCOc1cc(CNn2c(C)nnc2SCC(=O)NC(C)(C)C)ccc1OCC(=O)NC(C)(C)C,4.21%
21,COc1ccc(-c2nc(CS(=O)CC(=O)NCc3ccccc3)c(C)o2)cc1OC (centres undefined),-17%
22,Brc1ccc2nc(-c3ccccc3)c(Cc3ccccc3)n2c1,23.1%
23,COc1ccccc1C(=O)Nc1ccc(NC(=O)c2ccco2)c(C)c1,2.58%

row,Compound,"max response, negative = inhibition"
1,Cc1nnc(SCC(=O)Nc2cccc(N)c2)n1-c1ccccc1,9.89%
2,C#CCNC(=O)C[C@@H]1C[C@@]2(C(=O)OCC)CCCC=C2N(Cc2ccco2)C1=O,5.5%
3,CC(C)CN1CCC1(C)C(=O)Nc1ccc(OC(F)F)cc1 (centres undefined),12.7%
4,S=c1[nH]nc(-c2ccncc2)n1/N=C/c1ccccc1Cl,38%
5,CC(Oc1ccccc1[N+](=O)[O-])C(=O)N/N=C/c1ccoc1 (centres undefined),-27.6%
6,CC1=C(C(=O)N(C(C)C)C(C)C)CC(CC(=O)NCCCCc2ccccc2)C(=O)N1CCC1=CCCCC1 (centres undefined),-16.1%
7,CCC1NC(=O)c2cccnc2-n2c1nc1ccc(C)cc1c2=O (centres undefined),16.9%
8,C[C@H](CO)N1C[C@H](C)[C@@H](CN(C)Cc2ccc3c(c2)OCO3)OCc2cnnn2CCCC1=O,9.24%
9,CCc1nc2c(OCc3ccccc3)cccn2c1N(C)C(=O)c1ccco1,-0.512%
10,O=C(Cc1csc(Nc2nc(=S)[nH]c3ccccc23)n1)NCCCN1CCN(c2cccc(Cl)c2)CC1,-83.7% (active)
11,O=C1c2ccccc2C(=O)c2c1cccc2N1CCN(Cc2ccccc2)CC1,-83% (active)
12,O=C1NC[C@@H](CCCCN2CCN(CCc3ccc(O)cc3)C(=O)C2=O)N(CC2CCCCC2)C1=O,0%
13,COc1ccc(-c2cc(C(F)(F)F)nc(S(C)(=O)=O)n2)cc1OC,-72.7% (active)
14,Cc1ccc(-c2c(N)nc3ncccn23)cc1,1.01%
15,O=C(Cc1ccc(-n2c(=O)[nH]c3ccccc3c2=O)cc1)N1CCN(c2cccc(Cl)c2)CC1,36.6%
16,Cc1ccc(-c2ccc(C3=CC(=O)CC(C)(C)C3=O)cc2)cc1,4.58%
17,CSc1ccc(CN2CCC2(C)C(=O)NCc2ccccc2Br)cc1 (centres undefined),33.4%
18,COc1cc(OC)cc(C2=Cc3ccccc3C(CC(=O)c3ccco3)N2c2ccc(-c3cnc(OC)nc3)cc2)c1 (centres undefined),41.4%
19,COc1ccc(C(CNC(=O)c2cccc(S(=O)(=O)Nc3ccccc3Cl)c2)N2CCOCC2)cc1 (centres undefined),22.5%
20,C[C@@H]1CN([C@@H](C)CO)C(=O)c2cc(NS(C)(=O)=O)ccc2O[C@@H](C)CCCCO[C@H]1CN(C)C(=O)Nc1ccc2c(c1)OCO2,-18.4%
21,Cc1ccc(Cc2cnc(NC(=O)/C(C#N)=C/c3ccc(-c4cccc([N+](=O)[O-])c4)o3)s2)cc1,-59.9% (active)
22,COc1ccc(C(C)(C)C)cc1NC(=O)CCN1C(=O)C2CCCCC2C1=O (centres undefined),4.26%
23,CC1(C)OC(=O)C2=C(C[C@@H](C3CCCC3)O[C@@H]2c2ccc(Cl)cc2)O1,0.96%

row,Compound,"max response, negative = inhibition"
1,CCOCCCNCc1cc(Br)ccc1OCC,4.27%
2,CCc1nnc(NC(=O)c2ccco2)s1,-7.74%
3,O=C(CC1NCCNC1=O)Nc1cc(Cl)cc(Cl)c1 (centres undefined),20.6%
4,CCC(C(=O)NC(C)(C)C)n1c(-c2ccccc2)nc2ccccc21 (centres undefined),0.73%
5,COc1cc(C(=O)NC2CCN(Cc3ccccc3)CC2)cc(Cl)c1OC(C)C,-71.6% (active)
6,Cc1ccc(NC(=O)N2CCC(O)(c3cccnc3)CC2)cc1,1.47%
7,N#Cc1ccsc1NC(=O)CN1CCCCC1,-12%
8,CCOC(=O)c1ccc2[nH]c(C)c(CN3CCN(C)CC3)c(=O)c2c1,0%
9,Cc1c(C(=O)NCC(c2ccco2)N2CCCC2)oc2ccc(Cl)cc12 (centres undefined),-65.1% (active)
10,COc1ccc(NCCc2ccccn2)cc1,1.2%
11,Cc1cccc(NC(=S)NCc2ccc3[nH]c4c(c3c2)CCCC4)c1,-3.36%
12,O=C(NC(=O)c1ccccc1)Nc1ccccc1O,-13.1%
13,COc1ccccc1C(=O)NC(CCSC)C(=O)N1CCN(C/C=C/c2ccccc2)CC1 (centres undefined),-14%
14,OCCC1CN(Cc2ccc(Oc3ncccn3)cc2)CCN1CCc1ccccc1 (centres undefined),-10.3%
15,CCOc1ccc(Br)cc1CSC(=N)N,-4.48%
16,COC(=O)[C@@]12C[C@@H](CC(=O)NCc3cccc(C(F)(F)F)c3)C(=O)N(Cc3ccco3)C1=CCC(C)(C)C2,-1.5%
17,COCCCNc1nc2ccccc2nc1NS(=O)(=O)c1ccc(F)cc1,0.291%
18,CC(C)C[C@@H](COCc1ccc(Cl)cc1)N1CCN(C(=O)c2ccc(Cl)cc2Cl)CCC1=O,11.5%
19,Cc1[nH]c2ccccc2c1C(=O)c1cc([C@H](NC(=O)OC(C)(C)C)C(C)C)sc1N,17.9%
20,COCCNC(=O)C1CCCN(Cc2ccccc2Cl)CC1 (centres undefined),57.8%
21,Cc1ccc(S(=O)(=O)N[C@H]2CCC[C@@H]2O)cc1,-12.4%
22,c1ccc(-c2cnc(CN3CCN(c4ccccc4)CC3)o2)cc1,-58.1% (active)
23,C[C@H]1NS(=O)(=O)c2cc(Cl)ccc2O[C@@H]1c1ccccc1,-18.7%

row,Compound,"max response, negative = inhibition"
1,O=C(CSc1nc2[nH]ncc2c(=O)[nH]1)Nc1ccc(F)cc1,2.63%
2,COc1ccc(-c2cc(-c3ccc(N)cc3)nc(N)c2C#N)cc1OC,23.8%
3,COc1ccc(/C=C(\NC(=O)c2ccccc2)C(=O)NCCN2CCOCC2)cc1OC,-3.81%
4,Clc1ccc(CN2CCCCCC2)cc1Cl,-62.3% (active)
5,O=C1[C@H]2[C@@H](c3ccc(F)cc3)N3C(=O)N(c4ccc(C(F)(F)F)cc4)C(=O)[C@@]3(Cc3ccccc3)[C@H]2C(=O)N1C1CCCCC1,-13.4%
6,CCCN1CC=C2C(C#N)=C(N)C(C#N)(C#N)C(c3cc(OC)ccc3OC)C2C1 (centres undefined),-67.2% (active)
7,COC(=O)c1ccccc1N=NNc1ccc([N+](=O)[O-])cc1,8.12%
8,COc1ccc(NC(=O)c2sc(=O)n(Cc3ccc(S(=O)(=O)N(C)C)cc3)c2C)cc1,14.5%
9,C=CCNC(=S)N1CCc2[nH]c3ccccc3c2C1,-14.7%
10,CC1(C)CCSC(/C=C/c2ccccc2)=N1,-74.9% (active)
11,N#Cc1cccc(NC(=O)COC(=O)c2ccccc2C(=O)c2ccc(Cl)c([N+](=O)[O-])c2)c1,-50.7% (active)
12,O=C(NCC1CCN(Cc2ccccc2Cl)CC1)Nc1cccc(Cl)c1,-29.8%
13,CC(C)OCC(O)CN1CCN(C(c2ccccc2)c2ccccc2)CC1 (centres undefined),-50.4% (active)
14,COc1ccc(NC(=O)C2CCC(CNC(=O)[C@@H]3Cc4ccccc4CN3)CC2)cc1 (some centres undefined),-8.86%
15,CC1(C(=O)NCc2ccc3c(c2)OCO3)CCN1C(=O)Cc1cccc2ccccc12 (centres undefined),-2.93%
16,CCc1cccc(OC2OC(CO)C(O)C(O)C2NC(C)=O)c1 (centres undefined),-21.8%
17,CC(=O)c1cc(-c2ccccc2)[nH]c1N1CCCC1,0%
18,Cc1ccccc1S(=O)(=O)N1[C@@H](c2cccc(Cl)c2)C(C(=O)OC(C)(C)C)=CC[C@H]1c1ccc(Cl)cc1,6.92%
19,CC(=O)Nc1cccc(-c2cc(NC(C)=O)c3ncc(-c4ccccc4)n3c2)c1,10.2%
20,COc1ccc(S(=O)(=O)NC(=O)C2(C)CCN2C(=O)c2ccccc2CCc2ccccc2)cc1 (centres undefined),-6.13%

# Reference: PubChem BioAssay AID652054 (National Center for Advancing Translational Sciences (NCATS), 2013)
